Experimental data reported in PubChem BioAssay AID623868 (Vanderbilt High Throughput Screening Facility, 2012).
Screen size: about 2,100 compounds; about 760 (36%) were called active.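 How the source made its calls: active means thallium-flux fluorescence traces judged by eye to show enhanced or reduced glutamate response, manual score 1 or -1, so both directions (some results past the limit were not filed as active); inactive means the rest, including fluorescent or raised-baseline compounds.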 The list is a sample of the results.

Test: thallium influx changes without GIRK channels – cell-based, HEK-293 rmGlu8, no GIRK, thallium flux, counter-screen for GIRK activator project, confirmation (AID 623868);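 further: extra codes mark interference with 3 for fluorescent and 4 for baseline rise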
Settings: thallium flux fluorescence, at 10 µM, actives lie on both sides, codes: 1 enhancer, -1 blocker, 0 none, thallium stimulus containing EC20 glutamate

Row | SMILES | manual score
1 | CCn1c(NC(=O)Nc2cccc(C)c2C)cc2sccc21 | 0 (inactive)
2 | CCOC(=O)c1sc(NC(=S)NC(=O)c2ccco2)nc1C | 1 (active)
3 | COC(=O)c1sc(NC(=S)NC(=O)c2ccccc2)nc1C | 1 (active)
4 | CCNC(=S)NNC(=O)c1cccn(Cc2ccc(Cl)cc2)c1=O | 0 (inactive)
5 | CCCCCCn1c(=O)[nH]c2nc3cc(N)ccc3nc2c1=O | 3 (inactive)
6 | CC(C)CNC(=S)NC(=O)c1ccc([N+](=O)[O-])cc1 | 1 (active)
7 | CC(C)(C)c1ccc(CN2C3=NCCCN3c3ccccc32)cc1 | 0 (inactive)
8 | CCCCCCCC1CC(CSc2ncn[nH]2)OC1=O (stereo not drawn) | 0 (inactive)
9 | O=C(C1CCN(S(=O)(=O)c2cccc3cccnc23)CC1)N1CC=C(c2ccccc2)CC1 | -1 (active)
10 | CC(C)(C)c1nn(-c2ccccc2)c2[nH]c(=O)c(CNCc3ccc4c(c3)OCO4)cc12 | -1 (active)
11 | CC(C)n1c(CCC(=O)O)ccc1-c1ccccc1 | 0 (inactive)
12 | Cc1ccc(NC(=O)CSC(N)=O)cc1Cl | 0 (inactive)
13 | CCCCCCCCCn1c2c(c(=N)c3c1CCC3)CCC2 | 0 (inactive)
14 | CCCCCCN1C2=NCCN2c2ccccc21 | 0 (inactive)
15 | CSC(=O)NC12CC3CC(CC(C)(C3)C1)C2 | 0 (inactive)
16 | COc1ccc(C2CC(c3ccc(Cl)c(Cl)c3)Nc3nc(N)nn32)cc1 (stereo not drawn) | 0 (inactive)
17 | SC(COCc1ccccc1)CN1CCN(Cc2ccc3c(c2)OCO3)CC1 (stereo not drawn) | 0 (inactive)
18 | CCCc1cc(-c2n[nH]c(=S)n2CC(C)C)cs1 | 1 (active)
19 | CC(Nc1nc(N2CCCCC2)nc2ccccc12)c1ccccc1 (stereo not drawn) | 0 (inactive)
20 | O=C(N/N=C\c1ccc(Cl)s1)c1cccs1 | 1 (active)
21 | CSc1ccc(S(=O)(=O)NCc2ccccc2Cl)cc1 | 0 (inactive)
22 | C=CCN(CC=C)C(=S)NC(=O)c1ccc(-c2ccccc2)cc1 | 1 (active)
23 | O=C(Nc1ncc(Br)s1)C(Cc1ccccc1)n1cccc1 (stereo not drawn) | 1 (active)
24 | Cc1cccc(NC(=S)NC(=O)c2cccs2)n1 | 1 (active)
25 | COc1cc(OC)cc(C(=O)NC(=S)N2CCN(c3ccc(C(F)(F)F)cc3[N+](=O)[O-])CC2)c1 | 1 (active)
26 | O=C(NCCCN1CCN(c2cccc(Cl)c2)CC1)c1cccc(N2CCCC2=O)c1 | 0 (inactive)

Row | SMILES | manual score
27 | COc1ccc(C(=O)NC(=S)N(Cc2ccccc2)Cc2ccccc2)cc1 | 1 (active)
28 | O=C(c1ccccc1Oc1ccccc1)N1CCN(c2ccccc2)CC1 | 0 (inactive)
29 | O=C(NC1CC1)c1ccc(CSCc2cccc(F)c2)o1 | 0 (inactive)
30 | O=C(CSc1ccccc1)N(c1ccc(Br)cc1)c1nccs1 | 0 (inactive)
31 | CCOc1ccc(-c2nc(-c3ccc(OC)cc3)no2)cc1OCC | 0 (inactive)
32 | O=C(/C=C/c1ccccc1)NC(NC(=S)Nc1cc(Cl)ccc1Cl)C(Cl)(Cl)Cl (stereo not drawn) | 0 (inactive)
33 | Cc1cccc(C(=O)NC(=S)NNC(=O)c2cccs2)c1 | 1 (active)
34 | Cc1cc(NC(=O)c2ccccc2Oc2ccccc2)no1 | -1 (active)
35 | Cc1cccc(N2C(N)=NC(N)=NC23CCCCC3)c1 | 0 (inactive)
36 | CCCCN(C)CC(O)Cn1cc(/C=C/C(=O)c2cccs2)c2ccccc21 (stereo not drawn) | 3 (inactive)
37 | c1ccc(-c2nnc3ccc(N4CCCC4)nn23)cc1 | -1 (active)
38 | Cc1ccc(-c2[nH]nc3c2C(c2ccoc2)C(C#N)=C(N)O3)cc1C (stereo not drawn) | 0 (inactive)
39 | CC(C)N(C(=O)CN(C#N)c1nc(N(C)C)nc(N(C)C)n1)c1ccccc1 | 0 (inactive)
40 | Cc1c(C(=O)O)[nH]c2c1C(=O)CC(c1ccc(Cl)cc1)C2 (stereo not drawn) | 0 (inactive)
41 | CC(C)OCCCn1c(=S)[nH]c2cc3c(cc2c1=O)OCO3 | 1 (active)
42 | CCCCNC(=S)NC(=O)c1ccc([N+](=O)[O-])cc1 | 1 (active)
43 | COc1ccc(OC)c(C(=O)c2coc3ccc(O)c(CN4CCOCC4)c23)c1 | 0 (inactive)
44 | CCOC(=O)N1CCN(C(=O)CN(Cc2ccccc2)S(=O)(=O)c2ccc(OC)c(C)c2)CC1 | 0 (inactive)
45 | CCOC(=O)N/N=C/c1c(C)nn(-c2ccccc2Cl)c1Cl | 0 (inactive)
46 | COc1cccc(N(CC(=O)NCc2cccnc2)S(C)(=O)=O)c1 | 0 (inactive)
47 | COc1cccc(C(=O)NC(=S)Nc2ccc3c4c(cccc24)CC3)c1 | 1 (active)
48 | CC(C)(C)S(=O)(=O)c1ccc(S(=O)(=O)C(C)(C)C)s1 | 0 (inactive)
49 | Cc1ccc(NC(=S)N/N=C/c2c(Cl)cccc2Cl)c(C)c1 | 1 (active)
50 | CN=c1scc(-c2cccs2)n1/N=C/c1ccc(O)c(O)c1O | 0 (inactive)
51 | CCc1nnc(NC(=O)CSc2nnc(C3CCCCC3)n2-c2cccc(Cl)c2)s1 | -0.5 (inactive)
52 | O=C1OC2(CCCCC2)OC(=O)C1=CNc1nc2ccccc2s1 | 1 (active)

Row | SMILES | manual score
53 | COc1ccccc1NC(=O)C(=O)NNC(=O)c1ccco1 | 1 (active)
54 | COc1ccc(NC(=O)Nc2ccccc2C(=O)N2CCCC2)cc1 | 0 (inactive)
55 | CCCN1C(=O)/C(=C/c2ccc(N3CCCC3)c(C)c2)NC1=S | 3 (inactive)
56 | CC(C)C(=O)Nc1ccccc1N1CCN(C(=O)c2ccccc2)CC1 | -1 (active)
57 | COc1ccc2c(c1)C(C)=CC(C)(C)N2C(=O)CNCc1ccc2c(c1)OCO2 | 0 (inactive)
58 | O=C(NC(=S)Nc1cc(C(F)(F)F)ccc1Cl)c1ccccc1 | 0 (inactive)
59 | Cc1nnc(NC(=O)c2ccco2)s1 | 0 (inactive)
60 | NC(=O)SCC(=O)Nc1cccc(Cl)c1 | 0 (inactive)
61 | CCOc1ccc(NC(=O)Nc2cc(C)ccc2OC)cc1 | 0 (inactive)
62 | C=CCOc1cccc(C2C(C(=O)c3ccc(C)o3)=C(O)C(=O)N2c2nccs2)c1 (stereo not drawn) | 3 (inactive)
63 | CC1=CC(C)(C)n2c(O)c(N=NC(N)=S)c3cccc1c32 | 0.5 (inactive)
64 | COc1cccc(NC(=O)NC2(C(F)(F)F)Oc3ccccc3O2)c1 | 0 (inactive)
65 | Cc1ccc(C)c(OCC(=O)Nc2nc3ccc([N+](=O)[O-])cc3s2)c1C | 0 (inactive)
66 | C=CCn1c(=S)[nH]c2nc3c(cc2c1=O)CCCC3 | 1 (active)
67 | CCCC(=O)n1nc(-c2ccccc2)nc1N | 0 (inactive)
68 | Cc1cc2c(cc1C)C(=O)NC(C)(C)C2 | 0 (inactive)
69 | O=C(COC(=O)CCC1CCCC1)Nc1nc2c(F)c(F)c(F)cc2s1 | 0 (inactive)
70 | CCCCC(=O)N1CCCC(c2nc3c(nnn3Cc3cc(C)ccc3C)c(=O)[nH]2)C1 (stereo not drawn) | 0 (inactive)
71 | CCCCN(CCCC)C(=S)NC(=O)c1ccccc1Cl | 1 (active)
72 | CCCN(CCC)CC(O)Cn1cc(/C=C/C(=O)c2cccs2)c2ccccc21 (stereo not drawn) | 3 (inactive)
73 | O=C(Nc1ccc(N2CCCCC2)c(Cl)c1)c1ncn[nH]1 | 0 (inactive)
74 | CCCn1c(O)c(N=NC(=O)c2ccco2)c2ccccc21 | 1 (active)
75 | CC(C)C(=O)Nc1nnn(C)n1 | 0 (inactive)
76 | CCCCn1c(-c2csc3c2CCC(C)C3)n[nH]c1=S (stereo not drawn) | 1 (active)
77 | Cc1cc(NC(=O)c2c(F)cccc2Cl)n(-c2nc3ccccc3[nH]2)n1 | 0 (inactive)
78 | Cc1cc(=O)n2[nH]c(C)c(-c3ccccc3)c2n1 | -0.5 (inactive)

Row | SMILES | manual score
79 | COc1ccccc1NC(=S)NCCc1ccc(Cl)cc1 | 0 (inactive)
80 | COC(=O)c1ccc2c(=O)n(CC3CCCO3)c(=S)[nH]c2c1 (stereo not drawn) | 1 (active)
81 | COc1ccccc1NC(=O)COc1ccc(C(F)(F)F)cc1[N+](=O)[O-] | 0 (inactive)
82 | Oc1[nH]c2ccccc2c1N=NC(=S)NCCc1ccccc1 | 1 (active)
83 | CC(C)C1Cc2c(sc3[nH]c(=S)n(Cc4ccccc4)c(=O)c23)CO1 (stereo not drawn) | 1 (active)
84 | O=C(COc1ccccc1)NNC(=S)NC(=O)c1ccc(Cl)cc1Cl | 1 (active)
85 | Cc1cccc(NC(=S)NC(=O)c2ccco2)n1 | 1 (active)
86 | CCCCCc1nnc(NC(=O)Cc2cccs2)s1 | 0 (inactive)
87 | COc1cc(CNCCc2c[nH]c3ccccc23)ccc1OCc1ccc(F)cc1 | 0 (inactive)
88 | CCc1nc(N2CCOCC2)c(C#N)c2c1CCCC2 | 0 (inactive)
89 | CC(Sc1nc2ccccc2c(=O)[nH]1)C(=O)O (stereo not drawn) | 0 (inactive)
90 | CSc1nc(Sc2ccccc2)c2ccccc2n1 | 0 (inactive)
91 | COc1ccc2[nH]c(C)c(C(=O)CN3CC(C)OC(C)C3)c2c1 (stereo not drawn) | 0 (inactive)
92 | COCCn1c(=S)[nH]c2cc(C(=O)N3CCN(c4ccc(F)cc4)CC3)ccc2c1=O | 0 (inactive)
93 | O=c1c2c3c(sc2nc2n1CCCCC2)CCCCC3 | 0 (inactive)
94 | CSc1ccccc1C(=O)Nc1cccc(C(C)=O)c1 | 0 (inactive)
95 | O=C(N/N=C1/C(=O)c2cccc3cccc1c23)c1ccc(Cl)cc1 | 1 (active)
96 | CCOC(=O)CSc1cccc2cccnc12 | 1 (active)
97 | c1ccc2c(NC3CCCC3)nnc(NC3CCCC3)c2c1 | 0 (inactive)
98 | Cc1ccc(-c2csc3nc[nH]c(=S)c23)cc1C | 1 (active)
99 | C=CCNC(=S)Nc1sc2c(c1C(=O)OCC)CC(C)(CC)OC2 (stereo not drawn) | 1 (active)
100 | CCOC(=O)N1CCC(n2c(=S)[nH]c3ccccc3c2=O)CC1 | 1 (active)
101 | CCSc1nnc(NC(=O)c2nn(C(C)C)c(=O)c3ccccc23)s1 | -0.5 (inactive)
102 | CNC(=S)N/N=C(\C)c1ccc(C)c(C)c1 | 0.5 (inactive)
103 | O=C(Oc1ccccc1C(=S)N1CCCCC1)c1cc([N+](=O)[O-])cc([N+](=O)[O-])c1 | 0 (inactive)
